In article PMC8384837, “Expanding the binding specificity for RNA recognition by a PUF domain” one finds binding signal data, which are given here for eight sequences.

Holding throughout (assay): yeast three-hybrid, YBZ-1, SC-Leu-His + 0.5 mM 3-AT, 4 days
Holding throughout (conditions): tags: N-Gal4 AD-HA kept; label: inside an RPR1-promoter hybrid RNA with tandem MS2 sites; ssRNA

One experiment deals with PUM1 PUF domain R8-PWI (Homo sapiens, UniProt Q14671 828-1176, N1122P;Y1123W;Q1126I). The procedure, abridged: (§1)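 Each repeat of the Pumilio-1 PUF domain was randomized at its three base-contacting residues, and these libraries were co-expressed from a centromeric plasmid with matching RNA elements in strain YBZ-1. After four days on SC-Leu (input) or SC-Leu-His + 0.5 mM 3-AT (selection), the repeat regions were PCR-amplified and Illumina-sequenced. The interaction score compares variant frequency between input and selection as a log change, computed in log2 with a pseudocount of 1 for absent variants.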

Another experiment has as its target PUM1 PUF domain R2-PFQ (Homo sapiens, UniProt Q14671 828-1176, N899P;Y900F). The gist of the method: as §1
The target in another experiment is PUM1 PUF domain R3-SCP (Homo sapiens, UniProt Q14671 828-1176, C935S;R936C;Q939P). The gist of the method: as §1
The target of the next experiment is PUM1 PUF domain R3-FRR (Homo sapiens, UniProt Q14671 828-1176, C935F;Q939R). The gist of the method: as §1
A further experiment has as its target PUM1 PUF domain R3-GIR (Homo sapiens, UniProt Q14671 828-1176, C935G;R936I;Q939R). The procedure, abridged: as §1
In the next experiment the target is PUM1 PUF domain R3-AAE (Homo sapiens, UniProt Q14671 828-1176, C935A;R936A;Q939E). The procedure, abridged:
as §1

A further experiment has as its target PUM1 PUF domain R3-TRC (Homo sapiens, UniProt Q14671 828-1176, C935T;Q939C). The gist of the method: as §1
For the next experiment, the target named is T1, PUM1 PUF domain R6-VFK (Homo sapiens, UniProt Q14671 828-1176, N1043V;Y1044F;Q1047K).
T1 sequence: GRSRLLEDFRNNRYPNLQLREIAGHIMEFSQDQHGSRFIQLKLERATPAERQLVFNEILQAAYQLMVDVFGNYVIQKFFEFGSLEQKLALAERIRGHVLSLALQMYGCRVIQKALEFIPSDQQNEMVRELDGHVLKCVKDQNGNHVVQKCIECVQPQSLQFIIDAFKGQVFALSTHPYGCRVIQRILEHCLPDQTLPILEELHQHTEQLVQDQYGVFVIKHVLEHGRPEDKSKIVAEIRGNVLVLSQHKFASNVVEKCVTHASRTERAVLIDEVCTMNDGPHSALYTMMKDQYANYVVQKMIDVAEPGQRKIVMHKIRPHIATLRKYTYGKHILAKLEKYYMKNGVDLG
The gist of the method: as §1

The next experiment concerns the target PUM1 PUF domain R5-LKL (Homo sapiens, UniProt Q14671 828-1176, C1007L;R1008K;Q1011L). The gist of the method:
as §1

Another experiment concerns the target PUM1 PUF domain R5-LHD (Homo sapiens, UniProt Q14671 828-1176, C1007L;R1008H;Q1011D). The procedure, abridged: as §1
In a further experiment the target is PUM1 PUF domain R7-RRH (Homo sapiens, UniProt Q14671 828-1176, S1079R;N1080R;E1083H). The gist of the method: as §1
The target in a further experiment is PUM1 PUF domain R7-ISS (Homo sapiens, UniProt Q14671 828-1176, S1079I;N1080S;E1083S). The gist of the method:
as §1

Regarding “GGCUAGAACUAGUGGAUCCCCCGGCGCCCGGCGGCUCGAGCCCGGGUAAGCGUAAAUAGUCUGCAUGCCGCCGGGCGCCAUGCCUGCAGGUCGACUCUAGAAAACAUG”, in the experiment with PUM1 PUF domain R8-PWI, the binding signal was 4.09 log2 enrichment (interaction score).
For the sequence “GGCUAGAACUAGUGGAUCCCCCGGCGCCCGGCGGCUCGAGCCCGGGUAAGUGUAAAAAGUCUGCAUGCCGCCGGGCGCCAUGCCUGCAGGUCGACUCUAGAAAACAUG”, the binding signal with PUM1 PUF domain R2-PFQ is 4.24 log2 enrichment (interaction score).
For “GGCUAGAACUAGUGGAUCCCCCGGCGCCCGGCGGCUCGAGCCCGGGUAAGUGUAAGUAGUCUGCAUGCCGCCGGGCGCCAUGCCUGCAGGUCGACUCUAGAAAACAUG”, the binding signal in the experiment with PUM1 PUF domain R3-SCP is 3.88 log2 enrichment (interaction score); with PUM1 PUF domain R3-FRR it was 5.43 log2 enrichment (interaction score); with PUM1 PUF domain R3-GIR, 3.07 log2 enrichment (interaction score); in the experiment with PUM1 PUF domain R3-AAE it was 3.07 log2 enrichment (interaction score); with PUM1 PUF domain R3-TRC, 2.14 log2 enrichment (interaction score).
Consider “GGCUAGAACUAGUGGAUCCCCCGGCGCCCGGCGGCUCGAGCCCGGGUAAGUGCAAAUAGUCUGCAUGCCGCCGGGCGCCAUGCCUGCAGGUCGACUCUAGAAAACAUG”, for which the binding signal in the experiment with PUM1 PUF domain R6-VFK was 1.94 log2 enrichment (interaction score).
“GGCUAGAACUAGUGGAUCCCCCGGCGCCCGGCGGCUCGAGCCCGGGUAAGUGUCAAUAGUCUGCAUGCCGCCGGGCGCCAUGCCUGCAGGUCGACUCUAGAAAACAUG”: the binding signal in the experiment with PUM1 PUF domain R5-LKL was 4 log2 enrichment (interaction score).
As for “GGCUAGAACUAGUGGAUCCCCCGGCGCCCGGCGGCUCGAGCCCGGGUAAGUGAAAAUAGUCUGCAUGCCGCCGGGCGCCAUGCCUGCAGGUCGACUCUAGAAAACAUG”, the binding signal in the experiment with PUM1 PUF domain R6-VFK was 8.43 log2 enrichment (interaction score).
For “GGCUAGAACUAGUGGAUCCCCCGGCGCCCGGCGGCUCGAGCCCGGGUAAGUGUGAAUAGUCUGCAUGCCGCCGGGCGCCAUGCCUGCAGGUCGACUCUAGAAAACAUG”, in the experiment with PUM1 PUF domain R5-LHD, the binding signal was 2.82 log2 enrichment (interaction score).
Consider “GGCUAGAACUAGUGGAUCCCCCGGCGCCCGGCGGCUCGAGCCCGGGUAAGUUUAAAUAGUCUGCAUGCCGCCGGGCGCCAUGCCUGCAGGUCGACUCUAGAAAACAUG”, for which the binding signal with PUM1 PUF domain R7-RRH is 5.13 log2 enrichment (interaction score); in the experiment with PUM1 PUF domain R7-ISS, 3.84 log2 enrichment (interaction score).
